This is part of a sample that, as a whole, favours compounds with a hit. Of some 79,000 tested, about 15% had one in any assay. Unmarked numbers belong to inactive results. The source made the active and inactive calls. Cut-off read from the data, not from the text of the source: active = growth inhibition above about 70%; inactive = the rest. Where a SMILES comes first, the peptide text is derived from it. The star is where a group is joined. Boc = CC(C)(C)OC(=O)*; OSu = O=C1CCC(=O)N1O*

Among the data in PubChem BioAssay (NCI) are growth inhibition values, retold here.

Assay [1] is described as follows: NCI Yeast Anticancer Drug Screen. Data for the rad50 strain (AID 155).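 Note: 0% = growth of vehicle-only cultures of the same strain.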 The note with it: S. cerevisiae rad50 strain growth inhibition; at 50.0 µM; active compounds read high. Summed up: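 Growth of the mutant yeast was measured after compound exposure and referenced to vehicle-treated cultures.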
Assay [2] is described as follows: NCI Yeast Anticancer Drug Screen. Data for the mec2-1 strain (AID 157). Conditions: S. cerevisiae mec2-1 strain, at 50.0 µM, active compounds read high. Summed up:
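Readout is yeast growth inhibition, normalised to vehicle-treated controls, in the mec2-1 strain exposed to compound.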

The nature of assay [3]: NCI Yeast Anticancer Drug Screen. Data for the sgs1 mgt1 strain (AID 161).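 Note: 0% = growth of cultures given vehicle only.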 Conditions: S. cerevisiae sgs1 mgt1 strain, at 50.0 µM, active compounds read high. In short, it runs like this:
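Growth of a repair-deficient yeast mutant was monitored after compound treatment and expressed as inhibition relative to vehicle-treated cultures.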

Assay [4] in a line: NCI Yeast Anticancer Drug Screen. Data for the cln2 rad14 strain (AID 165).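 Note: 0% = growth equal to vehicle treated cultures.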 The note with it: S. cerevisiae cln2 rad14 strain, at 50.0 µM, active compounds read high. Summed up: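 Relative to vehicle controls, growth inhibition of compound-treated cln2 rad14 yeast was recorded.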
Assay [5] in a line: NCI Yeast Anticancer Drug Screen. Data for the bub3 strain (AID 167). Conditions: S. cerevisiae bub3 mutant strain, at 50.0 µM, active compounds read high. Summed up:
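Whole-cell yeast assay. The mutant strain was incubated with compounds, and growth inhibition was determined by comparison with vehicle-treated cells.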

Assay [6] in a line: NCI Yeast Anticancer Drug Screen. Data for the mlh1 rad18 strain (AID 175). Conditions: S. cerevisiae mlh1 rad18 strain growth inhibition; at 50.0 µM; active compounds read high. Summed up:
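Test agents were incubated with a yeast strain of defined genotype (DNA damage repair defect). Inhibition of growth was derived by comparison with vehicle-exposed cultures.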

With `CN1C(C)(C)CC(CN2c3ccccc3Sc3ccccc32)C1(C)C` (stereo not given), the growth inhibition in assay [1] is 34.2%; in assay [2] it was 6.8%; in assay [3], 37.9%; in assay [4], -19.3%; in assay [5] it was 27.9%; in assay [6] it was 45.2%.
With `CCOC(=O)C1C(c2ccccc2)ON(c2ccccc2)C1c1cccc([N+](=O)[O-])c1` (stereo not given), the growth inhibition was 22.2% in assay [1]; 3.9% in assay [2]; -4.05% in assay [3]; -11.5% in assay [4]; 3.3% in assay [5]; 1.65% in assay [6].
In the case of `CSc1ccc2c(cc1=O)[C@@H](NC(=O)c1ccc([N+](=O)[O-])cc1)CCc1cc(O)c(O)c(O)c1-2`, the growth inhibition in assay [1] is 37.3%; in assay [2], 33.5%; in assay [3] it was 39.2%; in assay [4] it was 23.1%; in assay [5], 43.8%; in assay [6], 50%.
For `O=C(CN1CCN(c2cccc(Cl)c2)CC1)N1CCc2c([nH]c3ccccc23)C1c1cccnc1` (stereo not given), the growth inhibition is -15.3% in assay [1]; -30.8% in assay [2]; 1.6% in assay [3]; 6% in assay [4]; -2.25% in assay [5]; -16.9% in assay [6].
Turning to `CC(C)(C)OC(=O)NC(Cc1ccc(O)cc1)C(=O)NC(CCCCN)C(=O)NC(Cc1ccc(O)cc1)C(=O)NC(CCCCN)C(=O)ON1C(=O)CCC1=O` (stereo not given) (Boc-YKYK-OSu; configuration not given here), the growth inhibition was -12.2% in assay [1]; -15.5% in assay [2]; -6.7% in assay [3]; 29.1% in assay [4]; -2.8% in assay [5]; 4.45% in assay [6].
Regarding `COc1ccc2c(O)c(Oc3ccc(Cl)cc3)c(=O)oc2c1`, the growth inhibition in assay [1] was -4.2%; in assay [2], -1.1%; in assay [3], -1.45%; in assay [4] it was 2.6%; in assay [5] it was 7.95%; in assay [6], 22.4%.
`O=C1NCC(C2CC2)(C2CC2)O1`: the growth inhibition in assay [1] is 8.85%; in assay [2] it was -16.9%; in assay [3], -5.7%; in assay [4], -34%; in assay [5] it was 8.7%; in assay [6] it was -21%.
With `COc1ccc(NC(=O)Oc2ccc(OC)cc2)cc1`, the growth inhibition is 5.75% in assay [1]; 12.2% in assay [2]; 0.75% in assay [3]; 11.2% in assay [4]; 5.5% in assay [5]; -16.1% in assay [6].
With `Cc1ccc(OC(=O)Nc2ccc(C(=O)O)c(O)c2)cc1`, the growth inhibition was -10.9% in assay [1]; 8.3% in assay [2]; 9.2% in assay [3]; -6.75% in assay [4]; -4.7% in assay [5]; -5.2% in assay [6].
On to `Cc1ccc(S(=O)(=O)N/N=C/C(C)(c2ccccc2)c2ccccc2)cc1`, for which the growth inhibition is 70.9% (active) in assay [1]; 52% in assay [2]; 69.3% in assay [3]; 40.2% in assay [4]; 15.8% in assay [5]; 47.8% in assay [6].
Regarding `COC(=O)c1ccc(SCCC(=O)CO)cc1`, the growth inhibition is 19.4% in assay [1]; 15.9% in assay [2]; -4.6% in assay [3]; 5.35% in assay [4]; 13% in assay [5]; 23.9% in assay [6].
For the compound `CCOC(=O)CC(C(C)=O)C(=O)OCC` (stereo not given), the growth inhibition in assay [1] was 14.9%; in assay [2] it was 12.3%; in assay [3] it was -3.55%; in assay [4], -29.6%; in assay [5], 5.6%; in assay [6], -1.4%.
On to `CCOC(=O)C(Cc1c[nH]c2ccccc12)NC(=O)C1(O)C(O)C2(CC)C=CCN3CCC4(c5cc(C6(C(=O)OC)CC7CC(CC)CN(CCc8c6[nH]c6ccccc86)C7)c(OC)cc5N(C)C14)C32` (stereo not given), for which the growth inhibition in assay [1] was 20.8%; in assay [2], 20.2%; in assay [3], 7.75%; in assay [4], 32.4%; in assay [5], 17%; in assay [6], 6.2%.
`Nc1nnc2nc(C(C(=O)c3cccc(O)c3)c3nc4nnc(N)n4[nH]c3=O)c(=O)[nH]n12`: the growth inhibition is 8.65% in assay [1]; 0% in assay [2]; -7.05% in assay [3]; 4.7% in assay [4]; 1.2% in assay [5]; 1.05% in assay [6].
With `O=C(O)c1c(F)c(F)c(C(=O)O)c(F)c1F`, the growth inhibition in assay [1] was 6.25%; in assay [2], -15.8%; in assay [3], 16.3%; in assay [4], 15.1%; in assay [5] it was 14.9%; in assay [6], 11.5%.
Consider `C=C1C(=O)O[C@@H]2/C=C(/C)[C@@H](OC(C)=O)C[C@@H](O)/C(C)=C\[C@@H](OC(=O)[C@]3(C)O[C@@H]3C)[C@@H]12`, for which the growth inhibition in assay [1] was 11.3%; in assay [2] it was -0.85%; in assay [3], 16.2%; in assay [4], 20.5%; in assay [5], 13.4%; in assay [6], -63.6%.
Turning to `C=Cc1c(C)c(OC)cc2c1Oc1ccc(OC)c(C)c1CC2`, the growth inhibition in assay [1] was 0.75%; in assay [2], -0.2%; in assay [3], 19.5%; in assay [4], 8.35%; in assay [5], 13.8%; in assay [6], -23.6%.
On to `COC(=O)c1nc(N)nc(C(=O)OC)c1C(=O)c1ccccn1`, for which the growth inhibition in assay [1] was -12.1%; in assay [2], -19.2%; in assay [3] it was 1.65%; in assay [4] it was -20.2%; in assay [5], -11.3%; in assay [6], -1.75%.
As for `Cn1nc2c(c1-c1ccncc1)CCc1ccccc1-2`, the growth inhibition in assay [1] was 3.9%; in assay [2] it was 65.3%; in assay [3] it was 36%; in assay [4], -3.55%; in assay [5], 66.1%; in assay [6], 24.6%.
On to `COC(=O)C1CCCC(=O)C1C(=O)OC` (stereo not given), for which the growth inhibition in assay [1] is 1.35%; in assay [2] it was 0.3%; in assay [3], -3.45%; in assay [4], -36.2%; in assay [5], -23%; in assay [6] it was 2.05%.
